# Measurements as given in PubChem BioAssay (NCI).
# This is part of a sample that, as a whole, favours compounds with a hit. Of some 83,000 tested, about 20% had one in any assay.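 For each line, cells grew in 96-well plates with the test compound present at a single concentration for 48 hours.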 Values without a mark were called inactive. The source made the active and inactive calls.
# Tested on: A549/ATCC NSCLC
# Assay: NCI-60 one-dose screen, 48 h (100 = growth as untreated, 0 = no growth, -100 = all killed)
# Settings: 10 µM unless noted
# Protocol: Growth inhibition of the A549/ATCC human Non-Small Cell Lung tumor cell line is measured as a screen for anti-cancer activity. Cells are grown in 96 well plates and exposed to the test compound for 48 hours. Compounds are tested at a single concentration, which is 10^-5 M for most compounds. The reported endpoint is percent growth (GI% or GIPRCNT), where numbers from 0 - 100% represent growth inhibition, and numbers from -100% - 0 represent cell death. For example, a value of 40 represents 60% growth inhibition. A value of 0 means no net growth occurred over the course of the experiment. A value of -40 indicates 40% of cells at the beginning of the experiment died by the end of the experiment. A value of -100 means all cells are dead at the end of the experiment.
# NCI-60 Human Tumor Cell Lines Screen was performed using the standard one-dose NCI protocol, which is described in more detail at https://dtp.cancer.gov/discovery_development/nci-60/default.htm.
# Compounds with GIPRCNT values below 10 were considered active. Activity score was based on GIPRCNT using the following formula: […]
# Score is 0 for GIPRCNT values of 100 or above, 50 for GIPRCNT values of 0, and 100 for GIPRCNT values of -100.
row,Compound,growth
1,CC/C=C\C[C@H](O)C/C=C1/C(=O)C=C[C@@H]1C/C=C\CCCC(=O)OC(C)C,-39.2% (active)
2,O=C1Nc2c(ccc(Cl)c2Cl)/C1=C/c1cc(Br)c(O)c(Br)c1,51.4%
3,CCCCCN(CCCCC)CCC[C@@H](C)[C@H]1CC[C@H]2[C@@H]3[C@H](OCCCN)C[C@@H]4C[C@H](OCCCN)CC[C@]4(C)[C@H]3C[C@H](OCCCN)[C@]12C,55.2%
4,COc1nc2c(cc1S(=O)(=O)c1ccccc1)CCc1c-2cnn1-c1ccc(Cl)cc1,95.4%
5,CCN(CC)CC(C)Nc1ccc([N+](=O)[O-])c2sc3ccccc3c(=O)c12 (stereo not given),14.2%
6,C/C(Cc1ccc(Cl)cc1)=C(\c1ccc(OCCN2CCCCCC2)cc1)c1ccc(OC(=O)Cc2ccccc2)cc1,61.3%
7,COc1ccc(Cl)cc1Nc1nc(C(F)(F)F)ccc1C(=O)N/N=C/c1cccnc1,58.7%
8,CCC(c1ccc(O)cc1)C(CC)c1ccc(O)c(F)c1 (stereo not given),89%
9,Cc1ccc(C2CC3c4ccccc4C2C2CCCCN32)cc1 (stereo not given),89.9%
10,COc1ccc(/C=C/C(=O)c2c(O)c(C)c(O)c3c2OC2=CC(O)=C(C(C)=O)C(=O)[C@]23C)cc1,-26.8% (active)
11,CN1CCOCCOCCOc2ccccc2NC(=O)c2nc(cnc2N)-c2ccc(cc2)S1(=O)=O,49.8%
12,Nc1cc2ccncc2c2ccccc12,89.4%
13,Cc1ccc(-c2nc(/C=N/Nc3cc(C)nc4ccc(Br)cc34)c(C)o2)cc1,-56.1% (active)
14,CCN(CC)c1ccc(CNc2cc(C)nc3ccc(OC)cc23)cc1,70.2%
15,CCCCCCCCCCCCCC(=O)C(C)N (stereo not given),51.6%
16,CN1CCN(c2ccc3nc(-c4ccc5nc(-c6ccc(OCCC(C)(C)C)cc6)[nH]c5c4)[nH]c3c2)CC1,-45.3% (active)
17,CS(=O)(=O)c1ccc(-c2cnc3ccc(-c4cccc(S(C)(=O)=O)c4)nn23)cc1,31%
18,CC/C=C\C[C@H](O)C/C=C1/C(=O)C=C[C@@H]1C/C=C\CCCC(=O)NC,-36.7% (active)
19,CCCCCCCCCCCCCCCCCCSC1=CC(=O)C(OC)=C(OC)C1=O,103%
20,CCOC(=O)c1c2c(n3ccc(NC(=O)CCN4CCOCC4)cc13)C(=O)c1ncccc1C2=O,40.4%

row,Compound,growth
1,c1c2c(cc3c1OCO3)Cc1cc3c(cc1Cc1cc4c(cc1C2)OCO4)OCO3,91.6%
2,CCCCCCCCCCCCCCCCNCCC[C@@H](C)[C@H]1CC[C@H]2[C@@H]3[C@H](OCCCN)C[C@@H]4C[C@H](OCCCN)CC[C@]4(C)[C@H]3C[C@H](OCCCN)[C@]12C,-58% (active)
3,CCCCNc1ccc2c3c1cccc3c(=O)n1c3ccccc3nc21,76.6%
4,O=C(NCc1cccc(C(F)(F)F)c1)[C@H](CCC(=O)N1CCN(C2CCCCC2)CC1)N1C(=O)[C@@H](N2C(=O)OC[C@@H]2c2ccccc2)[C@H]1/C(Cl)=C/c1ccccc1,37.7%
5,O=C(Nc1nc(-c2ccccc2)cc(-c2ccc(Cl)cc2)n1)c1ccncc1,90.5%
6,CS(=O)(=O)c1c(Nc2ccccc2)n[nH]c1N,95.9%
7,Nc1nc(-c2ccc(F)cc2)cc(-c2cnn(-c3ccccc3)n2)n1,95.3%
8,CCN(CC)Cc1cc(Nc2c3ccccc3nc3cc(Cl)ccc23)ccc1O,-37.6% (active)
9,Cc1nc2sc(C(=O)Nc3cccc4c3OCCO4)c(N)c2cc1C(C)O (stereo not given),49.9%
10,O=C(CN1CCOCC1)Nc1ccc(Cn2nnc3c2C(=O)c2nnn(Cc4ccc(NC(=O)CN5CCOCC5)cc4)c2C3=O)cc1,-11.9% (active)
11,Cc1csc2ccc(Cl)cc12,109%
12,C#Cc1nc2ccccc2c(=O)[nH]1,4.37% (active)
13,COc1cc(NCCCCCN=C(N)NC(N)=NC(C)C)c2ncccc2c1,89.9%
14,O=C(/C=C/c1ccc(Cl)cc1)c1ccc(O)c(CN2CCN(c3cc4c(cc3F)c(=O)c(C(=O)O)cn4C3CC3)CC2)c1,50%
15,Cc1ccc2c(NCCCN(C)C)c3c(C)nn(C)c3nc2c1,13.7%
16,Cn1c(=O)c2[nH]c(C(O)C(O)C(O)C(O)CO)nc2n(C)c1=O (stereo not given),88.7%
17,O=C1CC(c2nc3ccccc3s2)CN1C1CCCCC1 (stereo not given),98.9%
18,Cc1ccc2c(c1)n([O-])c1cc(Cl)ccc1[n+]2=O,98.9%
19,CNc1cc2nc3cc(NC)c(C)cc3cc2cc1C,-4.57% (active)
20,COc1ccc(C/C(C)=C(\c2ccc(Cl)cc2)c2ccc(OCCN3CCCCCC3)cc2)cc1,87.9%
